High-throughput results deposited in PubChem by National Center for Advancing Translational Sciences (NCATS).
In the library only some 7.4% were active in any assay of this set; here they are far more common.
NPC1 promoter act: NPC1 promoter activation. hit rate 2.4% among 320,000. Potency, µM (titrated, usually from 9.22 µM), for inactives: at the top dose activation, actives largely listed as activators. Huh7 NPC1 promoter luciferase reporter, 24 h. AID 485313; further: % of control where 0% means no effect; nearly all actives have a fitted effect of over 60% in size
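Compounds in DMSO were transferred onto Huh7 NPC1-luciferase reporter cells pre-incubated 2 h; after 24 h at 37 °C, Amplite reagent was dispensed and luminescence recorded 10 min later.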
Luc counter: blocks Kinase-Glo luciferase, a counter-screen artifact; Kinase-Glo luciferase, ATP luminescence, 8 min; AID 1379; hit rate 0.28% among 200,000; Q27757; Potency, µM (titrated, usually from 38.3 µM), for the others: at the highest dose activity change, negative = inhibition, hits mostly inhibitors; further: on the % scale 0 is the no-effect control and ±100 the full control effect; nearly all actives have a fitted effect of over 60% in size
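Compound is pinned into ATP-containing buffer (10 uM ATP, imidazole pH 7.2, 7 mM MgCl2). Kinase-Glo luciferase reagent is then added. Light output is recorded following an 8-min room-temperature incubation.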
SMN2 splice enh: SMN2 splice variant enhancement; HEK293 SMN2-luciferase splicing reporter, luminescence, 30-36 h; Potency, µM (titrated, usually from 46.1 µM), without a hit: at the top dose activity change, positive = activation, actives largely listed as activators; hit rate 2.8% among 210,000; AID 1458; further: % of control where 0% means no effect; nearly all actives have a fitted effect of over 55% in size
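HEK293 cells carry an SMN2 minigene-luciferase reporter in which exon 7 inclusion puts luciferase in frame. Cells were seeded at 2000 cells/well, attached for 10-12 hours, then exposed to compounds for 30-36 hours at 37C before ONE-Glo luminescence.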
Rab9 prom act: Rab9 promoter activation; Huh7 Rab9 promoter-luciferase reporter, luminescence, 24 h; hit rate 2.8% among 320,000; Potency, µM (doses to about 9.22 µM), for inactives: at the top dose activation, negative = inhibition, usual class: activators; further: % of control where 0% means no effect; nearly all actives have a fitted effect of over 60% in size
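Luminescence read-out: Huh7 cells stably expressing Rab9-luciferase, treated 24 h with compound at 37 °C, then lysed with luciferase reagent for 10 min at ambient before reading.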
FLuc modulator: counter-screen for miR-21 project: firefly luciferase inhibitors or activators; purified FLuc, Km substrates, luminescence inhibition; AID 588342; P08659; Potency, µM (series often up to 57.5 µM), for inactives: at the top dose activity change, negative = inhibition, usual class: inhibitors; hit rate 6.9% among 360,000;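 further: plate controls were vehicle for no effect and reference inhibitor for full effect; nearly all actives have a fitted effect of over 55% in size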
Target sequence (P08659 whole entry, looked up): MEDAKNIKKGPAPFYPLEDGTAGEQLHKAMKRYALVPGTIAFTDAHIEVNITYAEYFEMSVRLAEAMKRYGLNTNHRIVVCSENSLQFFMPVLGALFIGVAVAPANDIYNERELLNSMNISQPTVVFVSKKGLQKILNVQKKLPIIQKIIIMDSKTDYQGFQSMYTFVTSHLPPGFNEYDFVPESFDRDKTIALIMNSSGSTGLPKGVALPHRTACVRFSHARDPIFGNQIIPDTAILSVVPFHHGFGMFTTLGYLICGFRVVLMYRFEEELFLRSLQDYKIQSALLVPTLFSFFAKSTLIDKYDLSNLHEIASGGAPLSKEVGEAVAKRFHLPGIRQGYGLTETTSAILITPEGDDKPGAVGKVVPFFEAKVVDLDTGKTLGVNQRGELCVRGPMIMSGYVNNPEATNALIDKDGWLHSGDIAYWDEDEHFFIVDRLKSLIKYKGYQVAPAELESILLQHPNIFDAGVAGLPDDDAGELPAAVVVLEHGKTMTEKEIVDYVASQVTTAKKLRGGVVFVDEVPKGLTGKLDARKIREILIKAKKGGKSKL
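Purified P. pyralis luciferase (10nM final) with 10uM D-luciferin and 10uM ATP (Km levels) in 50mM Tris acetate pH 7.5, 10mM Mg acetate, 0.01% Tween-20, 0.05% BSA; qHTS 6-point titration, ~60 µM downward; luminescence read.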
ELG1 genotoxic: genotoxicity induction in ELG1-luciferase HEK293T cells. Potency, µM (highest dose often 46 µM), for the others: at the highest dose activity change, positive = activation, actives largely listed as activators. hit rate 1.3% among 330,000. HEK293T ELG1-luciferase reporter, luminescence, 16 h. AID 504466; further: % of control where 0% means no effect; nearly all actives have a fitted effect of over 60% in size
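Genotoxic stress is detected as increased luminescence from luciferase-tagged ELG1 in HEK293T cells, measured with ONE-Glo after a 16 hr treatment at 37 °C.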
* marks the source's active call; other numbers are inactive results; [ ] = remark or other dose. The call rests on the fitted dose curve; in most records, active means well fitted curve in the direction sought with a large enough effect; inconclusive means small, poorly fitted or top-dose-only effect, or another doubt; inactive means no such curve, though single readings can be large; an effect the other way counts as inactive or inconclusive. Potency means the concentration at half of the fitted maximal effect.

What do the screens show for `COc1ccccc1CNC(=O)C(=O)NCC1OCCN1S(=O)(=O)c1ccc(Br)cc1` (stereo not drawn)?
NPC1 promoter act: 3.4%; Rab9 prom act: 5.4%; FLuc modulator: 1.0%; ELG1 genotoxic: -16.1%

Results for O=c1c2sccc2n(Cc2cc(=O)n3ccccc3n2)c(=O)n1-c1cccc(C(F)(F)F)c1 ?
SMN2 splice enh: -1.1%; FLuc modulator: -9.0%

How did COc1cccc(OCc2cc(C(=O)N3CCC(c4ccncc4)CC3)no2)c1 do in these assays?
NPC1 promoter act: -22.3%; Rab9 prom act: -24.6%; FLuc modulator: -3.1%; ELG1 genotoxic: 2.8%

How did Cc1c(C(=O)Nc2cnccn2)oc2ccccc12 do in these assays?
NPC1 promoter act: 14.1%; Luc counter: 1.1%; SMN2 splice enh: 11.2µM*; Rab9 prom act: 29.2%; FLuc modulator: 15.1µM*; ELG1 genotoxic: inconclusive

What do the screens show for `CC(C)(C)NC(=O)C(c1cccs1)N(C(=O)c1csnn1)c1ccccc1F` (stereo not drawn)?
NPC1 promoter act: 0.5%; Luc counter: 5.8%; SMN2 splice enh: 2.9%; Rab9 prom act: -4.2%; FLuc modulator: inconclusive; ELG1 genotoxic: 3.2%

How did COCCNC(=O)C(=O)N/N=C/c1cccs1 do in these assays?
NPC1 promoter act: -2.7%; Luc counter: 0.2%; SMN2 splice enh: -1.5%; Rab9 prom act: 2.1%; FLuc modulator: 1.7%; ELG1 genotoxic: -6.6%

Results for Cn1c(=O)c2[nH]c(COCc3nc4c([nH]3)c(=O)n(C)c(=O)n4C)nc2n(C)c1=O ?
Luc counter: 1.0%[7.66 µM]; SMN2 splice enh: 2.4%[9.22 µM]

Results for COc1ccc(-n2ncc3c(NCc4ccccn4)ncnc32)cc1 ?
NPC1 promoter act: inconclusive; Luc counter: -2.4%; SMN2 splice enh: inconclusive; Rab9 prom act: inconclusive; FLuc modulator: 15.1µM*; ELG1 genotoxic: inconclusive

What do the screens show for `O=C(O)c1ccc(N/N=C/c2c(F)cccc2Cl)cc1`?
NPC1 promoter act: inconclusive; Rab9 prom act: 1.26µM*; FLuc modulator: 0.301µM*; ELG1 genotoxic: 0.291µM*

What do the screens show for `COc1ccc(-c2nc(Cn3c(SCc4ccc(F)cc4)nc4ccncc43)c(C)o2)cc1OC`?
NPC1 promoter act: -4.0%; Luc counter: -0.2%; SMN2 splice enh: -7.1%; Rab9 prom act: -8.3%; FLuc modulator: 13.5µM*; ELG1 genotoxic: 0.4%

How did Cc1sc(NC(=O)CCCC(=O)O)c(C(N)=O)c1-c1ccccc1 do in these assays?
NPC1 promoter act: 16.0%; Luc counter: 2.9%; SMN2 splice enh: -0.9%; Rab9 prom act: 3.8%; FLuc modulator: 0.757µM*; ELG1 genotoxic: inconclusive

What do the screens show for `Cc1ccc(NC(=O)CN(C)C(=O)c2cc(-c3ccco3)nc3ccccc23)cc1`?
NPC1 promoter act: -3.7%; Rab9 prom act: 0.6%; FLuc modulator: 23.9µM*; ELG1 genotoxic: -4.2%

What do the screens show for `COC(=O)c1ccc(-c2cc3onc(-c4ccccc4)c3c(=O)n2C)cc1`?
NPC1 promoter act: inconclusive; Rab9 prom act: 28.1%; FLuc modulator: 4.26µM*; ELG1 genotoxic: inconclusive

How did CC1CCC2C(=O)N(c3ccc(S(=O)(=O)c4ccccc4)cc3)C(=O)C2C1 (stereo not drawn) do in these assays?
NPC1 promoter act: 0.1%; Luc counter: -0.4%; SMN2 splice enh: 8.2%; Rab9 prom act: 0.0%; FLuc modulator: -2.1%; ELG1 genotoxic: -1.7%

How did Cc1c(CCC(=O)NCCCn2ccnc2)c(=O)oc2cc3oc4c(c3cc12)CCCC4 do in these assays?
NPC1 promoter act: 13.7%; Rab9 prom act: -2.1%; FLuc modulator: inconclusive; ELG1 genotoxic: -1.0%

What do the screens show for `O=C1CC2(CCCC2)CC(=O)N1CCCCNC[C@H]1COc2ccccc2O1`?
Luc counter: 4.9%

Results for Cc1ccc(NC(=O)Cn2c(=O)n(Cc3ccc4c(c3)OCO4)c(=O)c3ccccc32)cc1 ?
SMN2 splice enh: 3.6%; FLuc modulator: 2.6%

How did O=C(N/N=C/c1ccc(Br)s1)c1c[nH]c2ccccc12 do in these assays?
NPC1 promoter act: 3.55µM*; Luc counter: -0.7%; SMN2 splice enh: 8.91µM*; Rab9 prom act: 2.82µM*; FLuc modulator: 21.3µM*; ELG1 genotoxic: 2.6%

Results for O=c1cc(-c2ccccc2F)oc2ccccc12 ?
NPC1 promoter act: inconclusive; Luc counter: -6.3%; SMN2 splice enh: 12.6µM*; Rab9 prom act: 2.24µM*; FLuc modulator: 10.7µM*; ELG1 genotoxic: inconclusive

Results for O=[N+]([O-])c1cccn2cc(-c3ccc(Br)cc3)nc12 ?
NPC1 promoter act: inconclusive; Luc counter: 1.5%; Rab9 prom act: 2.82µM*; FLuc modulator: inconclusive; ELG1 genotoxic: inconclusive

What do the screens show for `Nc1c(C(=O)Nc2ccccc2)sc2ncc([N+](=O)[O-])cc12`?
NPC1 promoter act: inconclusive; Rab9 prom act: inconclusive; FLuc modulator: 2.3%; ELG1 genotoxic: 8.6%

Results for Cc1ccc(/C=N/NC(=O)c2cccnc2)s1 ?
NPC1 promoter act: 12.9%; Rab9 prom act: 12.2%; FLuc modulator: inconclusive; ELG1 genotoxic: 11.5%

How did CCOc1ccc(C(=O)c2cccs2)cc1 do in these assays?
NPC1 promoter act: inconclusive; Luc counter: -3.8%; SMN2 splice enh: 11.7%; Rab9 prom act: inconclusive; FLuc modulator: 16.9µM*; ELG1 genotoxic: inconclusive

How did Cc1sc(NC(=O)CSC2=NCCS2)nc1-c1ccccc1 do in these assays?
NPC1 promoter act: 1.0%; Luc counter: 1.7%; SMN2 splice enh: -21.1%; Rab9 prom act: -0.3%; FLuc modulator: -14.7%; ELG1 genotoxic: -5.1%

How did CCN(CC)C(=O)CSc1nc2ccc(NC(=O)CSc3nccn3C)cc2s1 do in these assays?
NPC1 promoter act: 8.6%; Luc counter: 5.0%; SMN2 splice enh: -41.2%; Rab9 prom act: 1.3%; FLuc modulator: 19µM*; ELG1 genotoxic: -4.5%

How did COc1ccc(C(=O)N/N=C/c2ccc(N3CCOCC3)s2)cc1OC do in these assays?
NPC1 promoter act: -2.5%; Rab9 prom act: -6.6%; FLuc modulator: -13.0%; ELG1 genotoxic: -1.2%

How did CCOc1ccc2nc(NC(=O)CSc3nc(SC)ns3)sc2c1 do in these assays?
NPC1 promoter act: 22.1%; Luc counter: -1.4%; SMN2 splice enh: inconclusive; Rab9 prom act: inconclusive; FLuc modulator: 23.9µM*; ELG1 genotoxic: 18.1%

Results for O=C(Nc1ccc(N2CCOCC2)cc1)c1ccc([N+](=O)[O-])o1 ?
NPC1 promoter act: 1.41µM*; Rab9 prom act: 1.58µM*; FLuc modulator: 8.49µM*; ELG1 genotoxic: 9.2µM*

Results for COCCCNC(=O)CC1C[C@H](C(=O)N2CCOCC2)[C@@]2(C)c3[nH]c4ccc(OC)cc4c3CCN2C1=O (stereo partly drawn) ?
ELG1 genotoxic: 5.5%

What do the screens show for `NC1=NC(=O)/C(=C\c2ccco2)S1`?
NPC1 promoter act: -3.1%; Rab9 prom act: 0.1%; FLuc modulator: 16.9µM*; ELG1 genotoxic: 1.8%
